The source made the active and inactive calls. Unless noted, the rule behind the calls is not given here.
Legend:
[1] = tested on: Wnt5a (protein binding on small-molecule microarray); test: Wnt5a binders on small-molecule microarray, primary screen, biophysical, 635/667 nm fluorescence (AID 1142); details: 635 nm fluorescence, higher = more signal;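 note: fluorescence read at 667 nm with signal to noise per printed feature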
[2] = cell viability in Huh7 cells, primary screen, cytotoxicity control for HCV replication inhibitor project, CellTiter-Glo luminescence, basal, 48 h (AID 1143); details: Huh7 HCV replicon, higher = more signal, called active from +8 up or from −8 down;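 note: Huh7 hepatoma cells carrying a hepatitis C replication reporter with no stimulus; test concentration not given here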
[3] = P. aeruginosa biofilm formation inhibitors, primary screen, PAO1 strain, BacTiter-Glo luminescence, LB-PBS (AID 1144); details: 12 h, higher = more signal
[4] = CREB reporter modulators without forskolin, primary screen, cell-based, PC12, CRE-LacZ reporter, unstimulated (AID 1145); details: no forskolin, luminescence, 4.5 h, higher = more signal, called active from +8 up or from −8 down
[5] = CREB reporter modulators under forskolin, primary screen, cell-based, PC12, CRE-LacZ reporter, forskolin-stimulated (AID 1146); details: luminescence, 4.5 h, higher = more signal, called active from +8 up or from −8 down;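 note: PC12 cells with 6xCRE LacZ reporter stimulated by forskolin 10 µM; beta-galactosidase reporter signal reflecting CREB driven transcription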
[6] = target: Streptavidin (Streptomyces avidinii) (UniProt P22629); test: streptavidin binders on small-molecule microarray, primary screen, artefact control for SMM compound annotation, biophysical, 635/667 nm fluorescence (AID 1147); details: streptavidin binding, higher = more signal;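 note: signal reflects streptavidin binding to arrayed compounds as a control protein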
Chain of Streptavidin (Streptomyces avidinii) (P22629 whole entry, looked up): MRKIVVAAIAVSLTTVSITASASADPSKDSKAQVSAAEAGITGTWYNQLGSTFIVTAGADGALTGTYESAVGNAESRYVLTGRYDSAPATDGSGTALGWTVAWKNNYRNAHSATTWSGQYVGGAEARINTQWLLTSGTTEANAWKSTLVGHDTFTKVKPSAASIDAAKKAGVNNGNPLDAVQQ

[7] = small-molecule binders of probe aInhba, primary screen, biochemical, small-molecule microarray, 635/667 nm fluorescence (AID 1148); details: higher = more signal;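 note: score merges 667nm spot fluorescence with signal-to-noise for antibody binding to printed compounds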
[8] = target: Torsin-1A (Homo sapiens) (UniProt O14656); test: torsin A binders from cell lysate, primary screen, small-molecule microarray, wild-type, 635/667 nm (AID 1149); details: COS7 hTOR1A-WT lysate, 635 nm fluorescence, higher = more signal
Chain of Torsin-1A (Homo sapiens) (O14656 whole entry, looked up): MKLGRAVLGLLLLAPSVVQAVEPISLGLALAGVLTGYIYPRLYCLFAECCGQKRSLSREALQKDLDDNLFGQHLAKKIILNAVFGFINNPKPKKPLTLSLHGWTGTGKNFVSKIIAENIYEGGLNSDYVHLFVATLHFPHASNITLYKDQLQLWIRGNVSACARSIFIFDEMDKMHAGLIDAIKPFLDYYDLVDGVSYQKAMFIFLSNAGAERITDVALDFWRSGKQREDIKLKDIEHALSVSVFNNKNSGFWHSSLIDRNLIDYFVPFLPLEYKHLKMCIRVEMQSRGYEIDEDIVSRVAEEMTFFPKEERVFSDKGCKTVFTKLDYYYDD

[9] = target: Torsin-1A (Homo sapiens) (UniProt O14656); test: small-molecule binders of mutant TOR1A in lysate, primary screen, cell lysate, small-molecule microarray, COS7 lysate, 635/667 nm fluorescence (AID 1150); details: COS7 hTOR1A mutant lysate, 635 nm fluorescence, higher = more signal;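 note: score pools 667 nm emission and signal to noise measuring lysate protein binding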
[10] = tested on: Sonic hedgehog protein (Shh); test: small-molecule binders of Shh protein, primary screen, biochemical, small-molecule microarray, 635/667 nm fluorescence (AID 1151); details: small-molecule microarray binding, 635 nm fluorescence; higher = more signal;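 note: Shh protein binding to compounds spotted on small-molecule microarray slides; score combines spot fluorescence intensity with signal-to-noise across triplicate slides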
[11] = E. coli DRC41 culture turbidity changes, primary screen, E. coli filamentation inducer project, strain DRC41, OD650, 48 h (AID 1152);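 note: E. coli MC1000 strain DRC41 lacking acrAB efflux pump and sulA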; details: E. coli DRC41 (acrAB sulA), higher = more signal, called active from +8 up or from −8 down
[12] = small-molecule binders of probe aLefty1, primary screen, biochemical, small-molecule microarray, 635/667 nm fluorescence (AID 1153); details: higher = more signal;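 note: score merges spot fluorescence with signal-to-noise ratio from the scanned slide images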
[13] = PSAC antagonists in infected red cells, primary screen, cell-based, P. falciparum Indochina, OD700, 1 h (AID 1154); details: P. falciparum Indochina infected RBC osmotic lysis, higher = more signal, called active from +8 up or from −8 down
[14] = PSAC antagonists in infected red cells, primary screen, cell-based, P. falciparum Indochina, OD700, 2 h (AID 1155);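 note: lysis reports solute entry through the parasite surface anion channel PSAC; channel blockers reduce lysis of infected cells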; details: P. falciparum Indochina infected erythrocytes, osmotic lysis OD700; higher = more signal, called active from +8 up or from −8 down
[15] = osmotic lysis modulators in infected erythrocytes, primary screen, PSAC antagonist project, cell-based, P. falciparum Indochina, OD700, 3 h (AID 1156); details: higher = more signal, called active from +8 up or from −8 down
[16] = PSAC antagonists in infected red cells, primary screen, cell-based, P. falciparum Indochina, OD700, 18 h (AID 1157); details: P. falciparum Indochina infected erythrocytes, osmotic lysis OD700, 18 h; higher = more signal, called active from +8 up or from −8 down
[17] = modulators of S6 phosphorylation in cells, primary screen, cell-based, A549, cytoblot, luminescence, serum-stimulated (AID 1158); details: A549 phospho-S6 cytoblot, 5 h, higher = more signal;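 note: serum-stimulated A549 lung adenocarcinoma cells; signal is phosphorylated S6 detected by cytoblot immunostaining with HRP secondary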
[18] = target: NADPH oxidase 2 (Homo sapiens) (UniProt P04839); test: NOX2-dependent H2O2 signal modulators, primary screen, NOX inhibitor project, cell-based, HEK293-NOX2, PMA-stimulated, Amplex Red fluorescence (AID 1159); details: 45 min, higher = more signal, called active from +8 up or from −8 down; note: test concentration not given here
Chain of NADPH oxidase 2 (Homo sapiens) (P04839 whole entry, looked up): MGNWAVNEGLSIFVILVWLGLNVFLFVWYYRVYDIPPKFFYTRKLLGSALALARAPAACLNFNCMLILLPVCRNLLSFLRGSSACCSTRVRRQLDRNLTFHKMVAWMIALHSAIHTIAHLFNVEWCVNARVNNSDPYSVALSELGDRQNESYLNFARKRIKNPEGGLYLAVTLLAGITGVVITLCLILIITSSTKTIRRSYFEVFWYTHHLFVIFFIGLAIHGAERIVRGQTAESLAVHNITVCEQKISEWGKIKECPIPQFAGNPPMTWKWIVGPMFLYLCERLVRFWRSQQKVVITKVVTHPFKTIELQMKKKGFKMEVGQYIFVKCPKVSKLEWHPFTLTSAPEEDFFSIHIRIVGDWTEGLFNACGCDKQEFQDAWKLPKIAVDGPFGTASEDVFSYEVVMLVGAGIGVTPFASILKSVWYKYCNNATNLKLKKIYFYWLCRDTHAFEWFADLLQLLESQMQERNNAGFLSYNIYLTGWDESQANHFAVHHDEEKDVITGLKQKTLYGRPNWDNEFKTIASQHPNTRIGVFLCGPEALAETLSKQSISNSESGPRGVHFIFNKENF

[19] = target: NADPH oxidase 4 (Homo sapiens) (UniProt Q9NPH5); test: NOX4-dependent H2O2 signal modulators, primary screen, NOX inhibitor project, cell-based, HEK293-NOX4, tetracycline-induced, Amplex Red fluorescence (AID 1160); details: 45 min, higher = more signal, called active from +8 up or from −8 down
Chain of NADPH oxidase 4 (Homo sapiens) (Q9NPH5 whole entry, looked up): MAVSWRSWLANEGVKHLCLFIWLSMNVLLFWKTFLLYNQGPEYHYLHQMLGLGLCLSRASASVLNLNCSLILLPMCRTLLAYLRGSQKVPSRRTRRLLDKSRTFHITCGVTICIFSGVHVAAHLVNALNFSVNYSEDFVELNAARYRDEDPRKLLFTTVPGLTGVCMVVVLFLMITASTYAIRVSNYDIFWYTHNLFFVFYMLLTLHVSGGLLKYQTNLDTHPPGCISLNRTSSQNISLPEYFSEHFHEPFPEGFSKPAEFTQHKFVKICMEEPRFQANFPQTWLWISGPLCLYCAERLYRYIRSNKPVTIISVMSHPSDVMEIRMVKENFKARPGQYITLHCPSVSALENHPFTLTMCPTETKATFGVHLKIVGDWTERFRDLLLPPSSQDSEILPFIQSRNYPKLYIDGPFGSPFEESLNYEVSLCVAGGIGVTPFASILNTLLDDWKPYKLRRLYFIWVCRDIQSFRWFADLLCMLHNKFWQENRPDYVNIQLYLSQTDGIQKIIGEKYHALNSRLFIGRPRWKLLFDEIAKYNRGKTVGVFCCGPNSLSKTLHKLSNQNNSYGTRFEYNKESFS

[20] = target: NADPH oxidase 5 (Homo sapiens) (UniProt Q96PH1); test: NOX5-dependent H2O2 signal modulators, primary screen, NOX inhibitor project, cell-based, HEK293-NOX5, Amplex Red fluorescence (AID 1161); details: HEK293-NOX5, ionomycin, 45 min, higher = more signal
Chain of NADPH oxidase 5 (Homo sapiens) (Q96PH1 whole entry, looked up): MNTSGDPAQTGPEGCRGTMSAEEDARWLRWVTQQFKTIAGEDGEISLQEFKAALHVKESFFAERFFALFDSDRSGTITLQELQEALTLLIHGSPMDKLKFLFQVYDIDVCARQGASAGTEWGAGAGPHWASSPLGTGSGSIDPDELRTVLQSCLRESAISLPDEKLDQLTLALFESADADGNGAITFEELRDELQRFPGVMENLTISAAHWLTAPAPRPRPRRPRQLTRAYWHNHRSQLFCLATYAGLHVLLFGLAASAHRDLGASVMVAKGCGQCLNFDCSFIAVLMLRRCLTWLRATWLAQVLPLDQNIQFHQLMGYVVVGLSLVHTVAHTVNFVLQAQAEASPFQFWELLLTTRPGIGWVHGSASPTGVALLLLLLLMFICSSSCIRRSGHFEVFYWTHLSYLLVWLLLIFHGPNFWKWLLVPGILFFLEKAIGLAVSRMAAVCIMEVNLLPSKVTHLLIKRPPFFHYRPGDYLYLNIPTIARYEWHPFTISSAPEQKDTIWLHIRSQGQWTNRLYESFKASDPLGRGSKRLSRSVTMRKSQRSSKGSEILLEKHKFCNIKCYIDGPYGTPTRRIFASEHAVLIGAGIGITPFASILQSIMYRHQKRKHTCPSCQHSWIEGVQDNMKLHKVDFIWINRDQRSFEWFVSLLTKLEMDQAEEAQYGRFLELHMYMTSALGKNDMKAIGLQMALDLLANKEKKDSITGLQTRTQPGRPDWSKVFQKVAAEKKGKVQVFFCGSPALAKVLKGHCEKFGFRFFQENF

Compound | composite z-score [1] | z-score [2] | z-score [3] | z-score [4] | z-score [5] | composite z-score [6] | composite z-score [7] | composite z-score [8] | composite z-score [9] | composite z-score [10] | z-score [11] | composite z-score [12] | z-score [13] | z-score [14] | z-score [15] | z-score [16] | z-score [17] | z-score [18] | z-score [19] | z-score [20]
OCc1ccc(-c2cc[n+](Cc3cccc(OC(F)(F)F)c3)cc2)cc1 | 0.252 | -1.64 (inactive) | -0.473 (inactive) | -0.374 (inactive) | -0.119 (inactive) | 1.24 | -0.0221 | 1.18 | 1.12 | 1.98 | 0.0027 (inactive) | 0.423 | 0.51 (inactive) | 0.409 (inactive) | -0.445 (inactive) | -0.0616 (inactive) | -0.104 | -0.316 (inactive) | -0.0783 (inactive) | -3.79
COc1ccc(C(=O)Nc2ccc(CN3C(=O)[C@]4(O[C@H](CCn5cc([C@H](O)c6ccccc6)nn5)[C@@H]([Si](C)(C)c5ccc(OC)cc5)[C@@H]4C)c4ccccc43)cc2)cc1 | -0.0249 | -6.51 (inactive) | -0.675 (inactive) | -0.375 (inactive) | -1.22 (inactive) | -0.19 | -0.0044 | 0.33 | 0.223 | 0.666 | -0.372 (inactive) | 0.193 | 3.29 (inactive) | 1.02 (inactive) | 0.741 (inactive) | 1.26 (inactive) | 0.319 | 0.753 (inactive) | 0.206 (inactive) | 2.27
C=C(COC)/C(=C/C[C@@H](OC(=O)c1ccncc1)c1cccc(OCCO)c1)c1cc(C(=O)OC)ccc1OC | 0.996 | -8.13 (active) | -0.0417 (inactive) | 23.7 (active) | -0.376 (inactive) | -0.0673 | 0.709 | 2.64 | 1.49 | 2.11 | 0.701 (inactive) | 0.0698 | 8.82 (active) | 4.64 (inactive) | -3.3 (inactive) | 1.53 (inactive) | -0.88 | -3.02 (inactive) | -0.817 (inactive) | -1.23
CC(C)NC(=O)[C@@H]1c2ccccc2C(=O)N(Cc2cc(C(F)(F)F)cc(C(F)(F)F)c2)[C@H]1c1ccc(CO)cc1 | 0.133 | 0.0274 (inactive) | 0.71 (inactive) | 0.0279 (inactive) | 0.296 (inactive) | 0.0544 | 0.136 | 0.275 | 0.0913 | 0.646 | -0.464 (inactive) | 0.358 | 1.54 (inactive) | 0.349 (inactive) | -0.113 (inactive) | 0.057 (inactive) | -0.167 | 0.513 (inactive) | 0.349 (inactive) | -0.284
COCCOC(=O)N1C(=O)[C@@]2(c3cc(C#Cc4ccc(OC)cc4)ccc31)[C@H](C(N)=O)[C@H]1C(=O)O[C@H](c3ccccc3)[C@H](c3ccccc3)N1[C@@H]2c1ccc(OCCO)cc1 | 0.608 | -4.52 (inactive) | -0.637 (inactive) | -0.598 (inactive) | -0.164 (inactive) | 0.741 | 0.267 | 0.534 | 0.424 | 1.66 | 0.79 (inactive) | 1.45 | 21.2 (active) | 5.69 (inactive) | 1.75 (inactive) | 1.95 (inactive) | -0.0813 | 0.933 (inactive) | -0.164 (inactive) | 1.86
O=C1O[C@H](c2ccccc2)[C@H](c2ccccc2)N2[C@H]1[C@@H](C(=O)N1CCN(c3ncccn3)CC1)[C@]1(C(=O)Nc3ccc(C#CCCO)cc31)[C@H]2c1ccccc1OCCO | 0.163 | -1.55 (inactive) | 0.525 (inactive) | 0.765 (inactive) | -0.484 (inactive) | 0.376 | 0.0714 | 0.506 | 0.686 | 0.371 | 0.313 (inactive) | -0.012 | 2.7 (inactive) | 1.55 (inactive) | 0.561 (inactive) | 0.657 (inactive) | -0.673 | 1.45 (inactive) | 0.492 (inactive) | 0.333
C=C(COC)C(=O)CC[C@H](OC(=O)c1ccccc1-c1ccccc1C(=O)O)c1ccc(OCCO)cc1 | 0.314 | -0.0319 (inactive) | -0.623 (inactive) | 2.19 (inactive) | -0.42 (inactive) | -0.237 | 0.0906 | 2.29 | 0.383 | 1.81 | 0.146 (inactive) | 0.134 | 10.5 (active) | 1.72 (inactive) | 2 (inactive) | 0.626 (inactive) | -0.0494 | 0.00741 (inactive) | -0.221 (inactive) | -1.8
CN(C)C(=O)[C@@]1(CCC(=O)OC(C)(C)C)COC(c2ccc(OCCCO)cc2)=N1 | 0.0507 | -0.196 (inactive) | -0.478 (inactive) | -0.277 (inactive) | 0.855 (inactive) | -0.354 | 0.174 | 0.445 | 1.45 | -0.942 | 0.752 (inactive) | 0.3 | 9.27 (active) | 0.536 (inactive) | -0.674 (inactive) | 0.198 (inactive) | -0.449 | -0.0773 (inactive) | 0.829 (inactive) | 0.655
O=C1NC(=O)C2C1C=CC(C(O)c1ccc3c(c1)OCO3)N2Nc1ccc(Cl)cc1Cl (stereo not given) | -0.002 | -0.0416 (inactive) | -0.238 (inactive) | 0.0501 (inactive) | -0.329 (inactive) | 0.347 | 0.249 | 0.0858 | -0.446 | -0.116 | -3.85 (inactive) | 0.0861 | 7.58 (inactive) | 1.84 (inactive) | -0.254 (inactive) | 1.56 (inactive) | -0.593 | -0.0436 (inactive) | -5.24 (inactive) | -3.26
